About 2,000 (36%) of roughly 5,500 compounds were called active. Not shown: some 18% with an inconclusive outcome. Rule as the data show it: active = normalized growth mostly below about 0.91 (no sharp cut-off); inconclusive = no clear call, values can overlap the other calls; inactive = mostly above about 0.92. The list shows a part of the results.
Test: chemical genetic growth profiling, strain panel (AID 1159580);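 also: tested at 20 µM; growth read once vehicle control cultures reached saturation at 30 °C; 1 = growth at the plate median or of vehicle wells; lower values mean less growth of the strain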
Settings: S. cerevisiae deletion strains, growth OD

Measured: normalized growth

C#CCn1c(=O)c2c(ncn2C)n(C)c1=O
inactive: locus YAL013W, strain DEP1, stronger effect = lower value 0.982 | locus YAL040C, strain CLN3, stronger effect = lower value 1.01 | locus YCL061C, strain MRC1 (second series), stronger effect = lower value 1.01 | locus YDR150W, strain NUM1, stronger effect = lower value 0.999 | locus YDR363W, strain ESC2, stronger effect = lower value 0.989 | locus YER002W, strain NOP16, stronger effect = lower value 0.997 | locus YGR078C, strain PAC10, stronger effect = lower value 1.01 | locus YGR229C, strain SMI1, stronger effect = lower value 1.03 | locus YJR075W, strain HOC1, stronger effect = lower value 0.994 | locus YMR263W, strain SAP30, stronger effect = lower value 0.995 | locus YMR307W, strain GAS1, stronger effect = lower value 1.01 | locus YNL175C, strain NOP13, stronger effect = lower value 0.998 | locus YNL197C, strain WHI3, stronger effect = lower value 0.977 | locus YNL224C, strain SQS1, stronger effect = lower value 1.01 | locus YNL322C, strain KRE1, stronger effect = lower value 0.987 | locus YOR083W, strain WHI5 (second series), stronger effect = lower value 0.965 | locus YPL241C, strain CIN2, stronger effect = lower value 1

— PubChem BioAssay AID1159580 (chemical genetic matrix, 2015)
